The text below walks through data of PubChem BioAssay (NCATS).

Assay [1] concerns CRL-7250. Kind of assay: Cytotoxic Profiling of Annotated Libraries Using Quantitative High-Throughput Screening (AID 1296008). For max response: % is set by controls: 0 for no effect and ±100 for the full control effect. Note: nearly all actives have a fitted effect of over 60% in size. As to conditions: Five cell lines viability, CellTiter-Glo ATP luminescence, 48-72 h; max response: stronger effect = lower value. In short, it runs like this: (§1)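 Cells exposed to compounds for 48 or 72 hr at 37 degrees Celsius. Viability read as ATP-coupled luminescence with CellTiter-Glo after 10 min at room temperature.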
For orientation: In ATP-based viability assays light output follows the ATP content of the culture.

For assay [2], the system named is HEK293. The description is as above. As to conditions: Five cell lines viability, CellTiter-Glo ATP luminescence, 48-72 h; max response: stronger effect = lower value. In short, it runs like this:
as §1

For assay [3], the system named is HaCat. The assay is described as above. As to conditions: Five cell lines viability, CellTiter-Glo ATP luminescence, 48-72 h; max response: stronger effect = lower value. In short, it runs like this: as §1
In assay [4] the test system is KB-3-1. Described as above. Conditions: Five cell lines viability, CellTiter-Glo ATP luminescence, 48-72 h; max response: stronger effect = lower value. In short, it runs like this:
as §1

The test system of assay [5] is NIH3T3. Described as above. Conditions: Five cell lines viability, CellTiter-Glo ATP luminescence, 48-72 h; max response: stronger effect = lower value. In short, it runs like this: as §1
In assay [6] the test system is NIH3T3. As to the kind of experiment: qHTS assay to identify novel small-molecules to repurpose for Merkel cell carcinoma treatment (AID 1296009). Note: nearly all actives have a fitted effect of over 60% in size. As to conditions: MCC and control cell lines, CellTiter-Glo viability, 72 h; at 44.8 µM (top of the series) unless noted. In short, it runs like this: (§2)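 Dose-response viability screen; 72 hr exposure at 37 degree celsius; CellTiter-Glo added, 10 min room temperature, luminescence read; RLUs scaled between no-cell and DMSO wells.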

In assay [7] the test system is C33A. Kind of assay: Primary qHTS to identify gynecologic anti-cancer compounds using libraries of approved drugs and bioactive compounds (AID 1345084). For activity change, negative = cytotoxicity: % is set by controls: 0 for no effect and ±100 for the full control effect. Note: nearly all actives have a fitted effect of over 55% in size. Note: potency is the fitted concentration of half-maximal effect. Conditions: Gynecologic cancer cell panel viability, ATPlite luminescence, 48 h; series mostly up to 57.5 µM. In short, it runs like this:
(§3)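 Cell viability after 48 h drug treatment, ATPlite luminescence readout; five doses.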
A general note: In qHTS, concentration-response curves come from the screen itself.

The test system of assay [8] is CASKI. Described as above. Conditions: Gynecologic cancer cell panel viability, ATPlite luminescence, 48 h; series mostly up to 57.5 µM. In short, it runs like this: as §3
Assay [9] has as its system Es-2. The description is as above. Conditions: Gynecologic cancer cell panel viability, ATPlite luminescence, 48 h; series mostly up to 57.5 µM. In short, it runs like this:
as §3

The test system of assay [10] is HeLa. Described as above. Conditions: Gynecologic cancer cell panel viability, ATPlite luminescence, 48 h; series mostly up to 57.5 µM. In short, it runs like this: as §3
Assay [11] has as its system Hek293T. Described as above. As to conditions: Gynecologic cancer cell panel viability, ATPlite luminescence, 48 h, control line for the selectivity index; series mostly up to 57.5 µM. In short, it runs like this:
as §3

The subject of assay [12] is JEG-3. The description is as above. Conditions: Gynecologic cancer cell panel viability, ATPlite luminescence, 48 h; series mostly up to 57.5 µM. In short, it runs like this: as §3
Assay [13] has as its system OV90. The description is as above. As to conditions: Gynecologic cancer cell panel viability, ATPlite luminescence, 48 h; series mostly up to 57.5 µM. In short, it runs like this: as §3
Assay [14] concerns CAOV3. The description is as above. As to conditions: Gynecologic cancer cell panel viability, ATPlite luminescence, 48 h; series mostly up to 57.5 µM. In short, it runs like this:
as §3

The subject of assay [15] is HACAT. As to the kind of experiment: qHTS assay to identify novel small-molecules to repurpose for Merkel cell carcinoma treatment (AID 1296009). Note: nearly all actives have a fitted effect of over 60% in size. As to conditions: MCC and control cell lines, CellTiter-Glo viability, 72 h; at 44.8 µM (top of the series) unless noted. In short, it runs like this:
as §2

Inconclusive results are not listed. Unmarked numbers belong to inactive results. The source made the active and inactive calls. Calls come from the whole dose curve; as a rule, active = well fitted curve in the direction sought with a large enough effect; inconclusive = small, poorly fitted or top-dose-only effect, or another doubt; inactive = no such curve, though single readings can be large; an effect the other way counts as inactive or inconclusive.

On to `CC1(C)CC[C@]2(C(=O)O[C@@H]3O[C@H](CO[C@@H]4O[C@H](CO)[C@@H](O)[C@H](O)[C@H]4O)[C@@H](O)[C@H](O[C@@H]4O[C@H](CO)[C@@H](O)[C@H](O)[C@H]4O)[C@H]3O)[C@H](O)C[C@]3(C)C(=CCC4[C@@]5(C)CC[C@H](O[C@@H]6OC[C@@H](O)[C@H](O)[C@H]6O)[C@@](C)(C(=O)O)C5CC[C@]43C)[C@@H]2C1` (stereo not given in full), for which the max response was -2.05% in assay [1], -13.5% in [2], -5.99% in assay [3] and 2.29% in [4]. Also, the outcome in assay [5] was inactive. Further, the outcome in [6] is “inactive [at 9.27 µM]”. Besides, the activity change, negative = cytotoxicity was -4.53% [at 11.6 µM] in [7]; 0.848% [at 11.6 µM] in assay [8]; 1.6% [at 11.6 µM] in [9]; 2.79% [at 11.6 µM] in [10]; 10.6% [at 11.6 µM] in assay [11]; -3% [at 11.6 µM] in assay [12]. Moreover, in assay [13], the activity change, negative = cytotoxicity is 6.96% [at 11.6 µM].

With `O=C(/C=C/C=C/c1ccc2c(c1)OCO2)N1CCCCC1`, the call in assay [1], in [5] and in assay [8] was inactive. The max response was 3% in [2], 0.66% in [3] and 3.15% in assay [4]. Further, the Potency entry in [7], in [14], in assay [10], in assay [11] and in [12] was “inactive” in each case.

As for `CC1=C2C(=O)C=C(CO[C@@H]3O[C@H](CO)[C@@H](O)[C@H](O)[C@H]3O)[C@@H]2[C@H]2OC(=O)[C@H](C)[C@@H]2CC1`, the max response was -4.79% in assay [1], 3.74% in assay [2], 4.93% in assay [3] and 0.664% in assay [4]. The outcome in assay [5] and in assay [8] was inactive. Also, in [6], the outcome is “inactive [at 17.4 µM]”. Moreover, the Potency entry in [7], in assay [9], in assay [10], in assay [11], in assay [12] and in assay [13] was “inactive” throughout.

`C/C=C(\C)C(=O)OC1C(C)C2(O)C3C=C(C)C(=O)C3CC(CO)=CC2C2C(C)(C)C12OC(C)=O` (stereo not given): the max response is -31.4% in assay [1], -25.8% in assay [2], 4.78% in assay [3] and 2.42% in [4]. For the same compound, the compound was classed as inactive in assay [5] and in [8]. The outcome in assay [6] was “inactive [at 17.4 µM]”. For the same compound, the Potency entry in assay [14], in [10], in [11], in assay [12] and in assay [13] was “inactive” in each case. Moreover, the Potency in assay [9] was 112 nM (active).

As to `C=C(C(=O)O)[C@H]1C[C@]2(C)C(=O)CC[C@]23O[C@H]1C[C@@H]3C`, the max response in assay [1] is -1.57%; in [2] it was -7.61%; in [3] it was 1.8%; in [4], 4.05%. Further, the call in assay [5] and in [8] was inactive. In addition, the Potency result in assay [7], in assay [14], in [9], in assay [10], in [11] and in [12] was “inactive” throughout. The Potency entry in assay [13] was “inactive”.

In the case of `C=C1CCC2(OC1)OC1CC3C4CC=C5CC(O)CC(O[C@@H]6OC[C@H](OC(=O)C(O)C(C)CC)[C@H](O)[C@H]6O[C@@H]6O[C@@H](C)[C@H](O)[C@@H](O)[C@H]6O)C5(C)C4CCC3(C)C1C2C` (stereo not given in full), the results for the max response in assay [1], in [2] and in [3] were -2.78%, -1.63% and -7.88%, respectively. For the same compound, the compound was called inactive in assay [4] and in assay [5]. Moreover, the activity change, negative = cytotoxicity in assay [7] is 4.8% [at 11.6 µM]; in assay [14], 21.8% [at 11.6 µM]; in assay [8], 19.8% [at 11.6 µM]; in assay [9], -3.44% [at 11.6 µM]; in assay [10], 13.3% [at 11.6 µM]; in [11] it was 16.6% [at 11.6 µM]. Moreover, the activity change, negative = cytotoxicity is 16.8% [at 11.6 µM] in assay [12] and -4.79% [at 11.6 µM] in assay [13].

As to `Cc1nnc(-c2ccc3occ(-c4ccc(S(C)=O)cc4)c3c2)o1` (stereo not given), the compound was called inactive in assay [1], in assay [4], in assay [5], in [6] and in [8]. Moreover, the max response in assay [2] was -3.27%; in assay [3] it was -2.4%. The Potency result in assay [10], in assay [11] and in assay [12] was “inactive” in each case.

For the compound `C[C@H]1[C@@H](O)[C@H](O)C2[C@]3(C)C([C@@H](O)[C@H]4OC(=O)[C@@H]1[C@@]24C)[C@](C)(O)C=C[C@H]3O[C@@H]1O[C@H](CO)[C@@H](O)[C@H](O)[C@H]1O` (stereo not given in full), the max response was 0.954% in assay [1], -1.06% in assay [2], -2.23% in assay [3] and 8.84% in assay [4]. Besides, the result in assay [5] and in [8] was inactive. The Potency entry in [7], in assay [14], in [9], in assay [10], in assay [11] and in assay [12] was “inactive” in each case. Also, in [13], the Potency result is “inactive”.

In the case of `COC(=O)c1ccc(OC)cc1O[C@@H]1O[C@H](CO[C@@H]2OC[C@@H](O)[C@H](O)[C@H]2O)[C@@H](O)[C@H](O)[C@H]1O`, the max response in assay [1] was -0.542%; in assay [2], -1.51%; in [3], -6.53%. Further, the compound was classed as inactive in assay [4], in assay [5] and in assay [8]. The Potency result in [7], in [9], in assay [10], in assay [11], in assay [12] and in assay [13] was “inactive” in each case.

As for `COc1cc2c(cc1OC)N1C(=O)C[C@@]34C=CC[N@+]5([O-])CC[C@H]2[C@H](CC3)[C@@]145`, the max response in assay [1] is -5.36%; in assay [2], -9.63%; in assay [3] it was -4.24%; in assay [4] it was 1.95%. The result in assay [5], in [6] and in assay [8] was inactive. Further, the Potency result in [7], in assay [9], in assay [10], in assay [11], in assay [12] and in assay [13] was “inactive” in each case.

With `CC1(C)CC[C@]2(C(=O)O[C@@H]3O[C@H](CO[C@@H]4O[C@H](CO)[C@@H](O)[C@H](O)[C@H]4O)[C@@H](O)[C@H](O[C@@H]4O[C@H](CO)[C@@H](O)[C@H](O)[C@H]4O)[C@H]3O)CC[C@]3(C)C(=CCC4[C@@]5(C)CC[C@H](O[C@@H]6OC[C@@H](O)[C@H](O)[C@H]6O)[C@@](C)(C(=O)O)C5CC[C@]43C)[C@@H]2C1` (stereo not given in full), the result in [1], in assay [4] and in [5] was inactive. Besides, the max response in assay [2] is -19.5%; in [3], -27.8%. The activity change, negative = cytotoxicity was 0.217% [at 11.6 µM] in assay [7]; 15.5% [at 11.6 µM] in assay [14]; 9.7% [at 11.6 µM] in [8]; -1.43% [at 11.6 µM] in assay [9]; 13.2% [at 11.6 µM] in assay [10]; 2.76% [at 11.6 µM] in assay [11]. Moreover, the activity change, negative = cytotoxicity in assay [12] is 2.05% [at 11.6 µM]; in assay [13], 1.75% [at 11.6 µM].

Regarding `Cc1c(-c2ccc3c(c2)OCO3)oc2ccc(C(O)C(C)O)cc12` (stereo not given), in assay [1], the max response is -2.17%. Further, the outcome in assay [3], in [4], in [5], in assay [15], in assay [6] and in assay [8] was inactive. Further, the Potency entry in assay [7], in assay [14], in [9], in assay [10], in [11] and in assay [12] was “inactive” each time.
